We go through 93 compounds from PubChem BioAssay AID588591 (National Center for Advancing Translational Sciences (NCATS), 2011).

Each structure is given as a SMILES string. Several values for one entry are separate records, joined by “and”; a condition that tells them apart may be missing. Identical values can stand only once. About 4,700 (1.2%) of roughly 390,000 compounds were called active. Entries that show only a call come without a potency. Not shown: some 4% with an inconclusive outcome. Calls follow the shape of the dose curve; as a rule, active = well fitted inhibition curve with a large enough effect; inconclusive = small, poorly fitted or top-dose-only effect, or another doubt; inactive = no such curve, though single readings can be large or run the other way. For the sample, actives were picked, then their nearest neighbours and some compounds at random. Some compounds were tested as several samples or in several runs, with calls that do not always agree.
Potency is read from the fitted curve at half-maximal effect.

DNA polymerase eta (Homo sapiens), sequence (Q9Y253 whole entry, looked up): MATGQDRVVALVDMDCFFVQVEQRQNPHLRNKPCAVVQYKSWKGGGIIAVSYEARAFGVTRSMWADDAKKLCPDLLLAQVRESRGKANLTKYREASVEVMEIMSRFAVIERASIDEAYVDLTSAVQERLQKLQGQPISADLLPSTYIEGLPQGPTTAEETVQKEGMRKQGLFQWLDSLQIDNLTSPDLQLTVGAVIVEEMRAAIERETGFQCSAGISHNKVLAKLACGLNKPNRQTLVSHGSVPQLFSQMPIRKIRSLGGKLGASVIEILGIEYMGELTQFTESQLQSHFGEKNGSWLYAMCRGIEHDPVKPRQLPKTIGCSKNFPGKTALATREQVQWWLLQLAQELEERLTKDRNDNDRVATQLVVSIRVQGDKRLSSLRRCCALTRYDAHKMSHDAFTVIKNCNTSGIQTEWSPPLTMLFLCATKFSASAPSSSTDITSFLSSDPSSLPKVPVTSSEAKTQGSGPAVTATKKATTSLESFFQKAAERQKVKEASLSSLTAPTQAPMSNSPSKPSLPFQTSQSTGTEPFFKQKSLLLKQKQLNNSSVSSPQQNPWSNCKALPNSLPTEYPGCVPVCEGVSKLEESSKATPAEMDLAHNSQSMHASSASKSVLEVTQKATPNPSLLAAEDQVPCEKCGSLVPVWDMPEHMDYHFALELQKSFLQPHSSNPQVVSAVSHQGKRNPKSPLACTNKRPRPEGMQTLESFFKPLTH

This test concerns the target DNA polymerase eta (Homo sapiens) (UniProt Q9Y253). In words: qHTS for Inhibitors of Polymerase Eta. The settings on record: recombinant Pol eta, fluorescent DNA replication assay; series mostly up to 114 µM. Summed up:
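Fluorescent replication assay: 50 nM final substrate added after a 15 min room-temperature compound preincubation with 10 nM enzyme. Signal taken at 0 min and again at 10 min.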
Background: qHTS replaces the single test concentration by a dilution series.
For `Cc1cc(C(=O)CC#N)c(C)n1-c1c(C)n(C)n(-c2ccccc2)c1=O`, the Potency result is “inactive”.

As for `O=C(Nc1ccc(S(=O)(=O)Nc2nccs2)cc1)c1cc(-c2ccncc2)nc2ccccc12`, the Potency is 12.6 µM (active).

Regarding `CCC(CC)C(=O)Nc1ccc(S(=O)(=O)Nc2nccs2)cc1`, the Potency entry was “inactive”.

For `CC(C)(C)OC(=O)N1CCC(c2c(C(=O)N3CCc4ccccc4C3)cnn2-c2ccc(F)cc2)CC1`, the Potency entry was “inactive”.

Consider `Cc1ccc(-c2ccc(/C=C(\C#N)C(N)=S)o2)c([N+](=O)[O-])c1`, for which the Potency result was “inactive”.

On to `COc1cc([C@H](Cc2ccccc2)NC(C)=O)oc(=O)c1`, for which the Potency is 20 µM (active).

On to `CN(C(=O)CSc1nnc(NC(=O)Nc2ccccc2)s1)c1ccccc1`, for which the Potency result is “inactive”.

`CCOC(=O)c1cc(OC(=O)c2ccccc2Cl)n(-c2ccccc2)n1`: the Potency result is “inactive”.

With `CC(C)(C)c1ccc(C(=O)NCC(c2ccco2)S(=O)(=O)c2ccc(F)cc2)cc1` (stereo not drawn), the Potency result is “inactive”.

With `COc1ccc(C)cc1N(C)C(=O)c1c(C)oc2ncnc(N3CCOCC3)c12`, the Potency entry was “inactive”.

On to `CS(=O)(=O)c1ccc2c(c1)SC1=NC(=O)/C(=C/c3ccco3)C(=N)N12`, for which the Potency was 3.16 µM (active).

In the case of `CCC(=O)N1c2ccc(S(=O)(=O)NCc3ccco3)cc2CC1C` (stereo not drawn), the Potency was 56.2 µM (active).

In the case of `COc1ccc(-c2cc(=O)c3c(O)cc(O[C@@H]4O[C@H](CO[C@@H]5O[C@@H](C)[C@H](O)[C@@H](O)[C@H]5O)[C@@H](O)[C@H](O)[C@H]4O)cc3o2)cc1O`, the Potency was 79.4 µM (active).

On to `CC1=C(C(=O)OCc2ccc(C)cc2)C(c2c(Cl)cccc2Cl)CC(=O)N1` (stereo not drawn), for which the Potency result is “inactive”.

`COc1ccc(C2=CC(c3ccccc3Cl)n3nc(-c4ccc(Cl)cc4)nc3N2)cc1` (stereo not drawn): the Potency entry is “inactive”.

On to `Cn1c(=O)[nH]c(=O)c2c1nc(NCCc1ccccc1)n2Cc1ccc(F)cc1`, for which the Potency entry is “inactive”.

`O=C(COc1ccc(/C=N/NC(=O)c2ccc(O)cc2)cc1)Nc1ccc([N+](=O)[O-])cc1`: the Potency is 4.47 µM (active).

For the compound `CC(=O)N1CCc2cc(Br)cc(S(=O)(=O)CCC(=O)NCCc3ccc(Cl)cc3)c21`, the Potency entry was “inactive”.

`O=C(CCS(=O)(=O)c1ccc(Br)cc1)NCCc1ccc(Cl)cc1`: the Potency was 20 µM (active).

As to `CC(=O)N1CCCc2cc(S(=O)(=O)N3CCC(C(=O)NCc4ccc(C)cc4)CC3)ccc21`, the Potency entry was “inactive”.

As to `CCN(CC)c1ccc(NC(=O)CN2CCN(CC(=O)Nc3ccc(Cl)cc3)CC2)cc1`, the Potency result is “inactive”.

As for `CSC1=N/C(=C\C=C\c2cccs2)C(=O)S1`, the Potency was 17.8 µM (active).

For the compound `O=c1[nH]n(-c2ccc([N+](=O)[O-])cc2)c(=O)c2ccccc12`, the Potency was 39.8 µM (active).

In the case of `C=CCn1c(=O)c(C(=O)NCc2ccc3c(c2)OCO3)c(O)c2ccccc21`, the Potency entry is “inactive”.

`CCCCOc1ccc(CNC(=O)c2ccc3c(c2)N(C)C(=O)C2CCCCN32)cc1` (stereo not drawn): the Potency entry was “inactive”.

As to `Cc1c(-c2cccc(NC(=O)C(C)(C)C)c2)nc2ncccn12`, the Potency entry was “inactive”.

Consider `Cc1ccc(-c2cc(-c3coc4ccccc4c3=O)c3c(n2)-c2cc(Cl)ccc2OC3)cc1`, for which the Potency result is “inactive”.

`CCOc1ccccc1NC(=O)c1ccc2c(c1)CCN2S(=O)(=O)c1ccc(C)cc1`: the Potency result is “inactive”.

As to `Cc1ccc(C(=O)N/N=C/c2sc(=O)n(Cc3cccc(C(=O)O)c3)c2Cl)cc1`, the Potency entry was “inactive”.

Regarding `COc1ccc(NC(=O)CSc2nc(NS(=O)(=O)c3ccc(C)cc3)cc(=O)[nH]2)cc1`, the Potency result is “inactive”.

As to `COc1ccc(-n2ccnc(NCCc3ccc(Cl)cc3)c2=O)cc1OC`, the Potency entry was “inactive”.

In the case of `CCCCN(CC)CCCNC(=O)Cn1ncc2c([nH]c3ccc(C)cc32)c1=O`, the Potency entry is “inactive”.

As for `CC1CCN(S(=O)(=O)c2ccc3c(ccn3CCC(=O)NCc3ccc(N(C)C)cc3)c2)CC1`, the Potency result is “inactive”.

Consider `CCCCN(C)S(=O)(=O)c1ccc(C(=O)Nc2sc3c(c2C(N)=O)CC(C)(C)NC3(C)C)cc1`, for which the Potency entry is “inactive”.

As to `CCOC(=O)c1cc2c(=O)n3ccccc3nc2n(CC2CCCO2)c1=NC(=O)c1ccccc1F` (stereo not drawn), the Potency result is “inactive”.

In the case of `Cc1cc(C)cc(NS(=O)(=O)c2ccc(-c3cc(C)no3)s2)c1`, the Potency result was “inactive”.

`CCOC(=O)c1c(S(=O)(=O)NCC(=O)Nc2ccc(Cl)c(C(F)(F)F)c2)c(C)n(C)c1C`: the Potency entry was “inactive”.

On to `COc1ccc2[nH]c3c(C)c4cc[n+](C)cc4c(C)c3c2c1`, for which the Potency is 1.12 µM (active).

Regarding `CCn1c(SCC(=O)NCc2ccco2)nnc1-c1ccc(N)cc1`, the Potency result is “inactive”.

As to `CCOc1ccc(C(=O)N2CCN(CCc3ccccn3)CC2)cc1`, the Potency result is “inactive”.

Turning to `Cn1nnc2c(N3CCN(c4ccccc4)CC3)ncnc21`, the Potency entry is “inactive”.

`CN(C)C(CNC(=O)CCCOc1ccccc1)c1ccco1` (stereo not drawn): the Potency entry is “inactive”.

Take `C[C@H](CO)N1C[C@H](C)[C@H](CN(C)C(=O)Nc2ccc(C(F)(F)F)cc2)Oc2c(NC(=O)c3ccncc3)cccc2C1=O`: the Potency is 89.1 µM (active).

For `Cc1ccc(CSc2oc(-c3cccs3)nc2S(=O)(=O)c2ccc(C)cc2)cc1`, the Potency result was “inactive”.

For `CC(C)CN(CC(C)C)C(=O)CN1c2cccc3cccc(c23)S1(=O)=O`, the Potency result was “inactive”.

As to `COc1cc(OC)c(C2C=C(C(=O)O)Nc3ncnn32)cc1OC` (stereo not drawn), the Potency result was “inactive”.

For `COc1ccc(OC)c(NC(=O)/C=C/c2ccc(C)o2)c1`, the Potency entry was “inactive”.

As for `CCN(CC(=O)NCc1cccs1)C(=O)c1cccc(S(=O)(=O)Nc2ccccc2OC)c1`, the Potency entry is “inactive”.

Regarding `COc1ccc(OCCCC(=O)Nc2nnc(C3CCCO3)s2)cc1` (stereo not drawn), the Potency result was “inactive”.

Turning to `Cc1ccc(-c2cc(N)n(Cc3cccc(Cl)c3)n2)cc1`, the Potency entry was “inactive”.

As for `Cc1ccccc1NC(=O)c1cc2c([nH]c1=O)CC(C)(C)CC2=O`, the Potency entry was “inactive”.

In the case of `Cc1noc(C)c1NC(=O)Nc1ccc2c(c1)C(=O)N([C@H](C)CO)C[C@H](C)[C@@H](CN(C)C(=O)Nc1ccc(C(F)(F)F)cc1)O2`, the Potency entry is “inactive”.

As to `C=CCC1=C/C(=C\c2c(N)n3nc(CC(=O)N4CCOCC4)sc3nc2=O)C=C(OC)C1=O`, the Potency is 31.6 µM (active).

On to `CC1CCN(c2nc3ccc(C(=O)N4CCN(c5ccccc5)CC4)cc3s2)CC1`, for which the Potency entry is “inactive”.

Consider `COc1cc(O)c2c(=O)c3c(O)c(O)ccc3oc2c1OC`, for which the Potency entry was “inactive”.

For `Cc1ccc(N2NC(=O)/C(=C/C=C/c3ccco3)C2=O)cc1C`, the Potency was 79.4 µM (active).

`Cc1ccc2c(=O)c(C(=O)c3ccc(Cl)cc3)cn(CC(=O)NC3CCCCC3)c2n1`: the Potency result was “inactive”.

Consider `Cc1ccc(C)c(N2CCN(C(c3ccccc3)c3nnc(-c4ccccc4)o3)CC2)c1` (stereo not drawn), for which the Potency entry was “inactive”.

`CN(C)S(=O)(=O)c1cccc(-c2nn(-c3ccccc3)cc2/C=C2\SC(=S)N(CC(=O)O)C2=O)c1`: the Potency was 35.5 µM (active).

As to `COC(=O)c1cnn2c(C(F)(F)F)cc(-c3ccco3)nc12`, the Potency is 20 µM (active).

For `CC1=C(c2ccc(C)cc2)S(=O)(=O)NC1=NCCCN1CCN(c2cc(C)ccc2C)CC1`, the Potency entry was “inactive”.

Turning to `CCOc1ccccc1NC(=O)COc1ccc(S(=O)(=O)N2CCCC2)cc1`, the Potency result is “inactive”.

As to `CSc1nc(-c2ccccc2Cl)nc2c1Cc1c(CO)cnc(C)c1O2`, the Potency result is “inactive”.

On to `Cc1ccc(C(=O)c2ccc(N3CCN(C)CC3)c([N+](=O)[O-])c2)cc1`, for which the Potency entry is “inactive”.

For the compound `CC(=O)c1ccc(N2CCN(c3nc4c(S(=O)(=O)c5ccccc5)nnn4c4ccc(Cl)cc34)CC2)cc1`, the Potency entry is “inactive”.

For the compound `Cc1cccc(OCCSc2nc3ccccc3n2CC(=O)N2CCCCC2)c1C`, the Potency result is “inactive”.

As for `COc1cccc2c1cc1c(=O)n(CC(=O)N3CCN(c4ccccc4)CC3)nc(C)n12`, the Potency entry was “inactive”.

With `Cn1c(=O)c2c(-c3ccccc3Br)n(Cc3ccccc3)cc2n(C)c1=O`, the Potency result was “inactive”.

Turning to `CCCCSc1ncnc2c1sc1nc(N3CCOCC3)c3c(c12)CCCC3`, the Potency result is “inactive”.

Take `CN(Cc1ccco1)S(=O)(=O)c1nnc(NC(=O)c2ccccc2)s1`: the Potency entry was “inactive”.

Take `O=C(COC(=O)c1ccc(Br)o1)NC12CC3CC(CC(C3)C1)C2`: the Potency result was “inactive”.

With `CC(=O)c1nn(-c2ccc(OC(F)(F)F)cc2)nc1Nc1ccccc1`, the Potency entry is “inactive”.

`CC(C)c1ccc(Nc2nnc(SCC(=O)c3nnc(-c4ccccc4)o3)s2)cc1`: the Potency is 15.8 µM (active).

For `CC(C)c1ccc(C2C(C(=O)c3ccco3)=C(O)C(=O)N2CC2CCCO2)cc1` (stereo not drawn), the Potency result was “inactive”.

Take `CCOc1ccccc1N(CC)C(=O)c1cc2ccc3cccnc3c2[nH]1`: the Potency entry is “inactive”.

On to `COc1ccc(Cl)cc1NC(=O)CSc1nc(=O)[nH]c2c1CCCC2`, for which the Potency entry was “inactive”.

As for `CCOC(=O)CSC1=Nc2ccccc2C2=NC(CCC(=O)NCc3ccc(F)cc3)C(=O)N12` (stereo not drawn), the Potency entry was “inactive”.

Take `CCOC(=O)c1ccc(CN(Cc2ccccc2)S(=O)(=O)c2ccc(Cl)cc2)cc1`: the Potency result is “inactive”.

For the compound `COC(=O)c1ccc(-c2nc3cc(NC(C)=O)ccc3o2)cc1`, the Potency result was “inactive”.

Regarding `Cc1noc(NS(=O)(=O)c2ccc(NC(=O)c3oc4ccc(F)cc4c3C)cc2)c1C`, the Potency entry was “inactive”.

On to `Cc1cc(C)cc(NC(=O)CSc2oc(-c3ccccc3)nc2S(=O)(=O)c2ccc(Cl)cc2)c1`, for which the Potency result was “inactive”.

Consider `Cc1ccc(OCC(=O)OCc2cc(=O)n3nc(C4CC4)sc3n2)cc1`, for which the Potency result is “inactive”.

`Cc1nc2c(C(=O)NCc3ccc4c(c3)OCO4)c[nH]n2c(=O)c1Cc1ccccc1F`: the Potency was 89.1 µM (active).

As for `CCCn1c(NCc2ccc(N(CC)CC)cc2)nc2ccccc21`, the Potency entry is “inactive”.

`CC(C)(C)NC(=O)CSc1nc(-c2ccc(F)cc2)cc(C(F)(F)F)n1`: the Potency entry is “inactive”.

`COc1ccc(-c2nn(CC(=O)NC3CCCC3)c3c2cnc2ccc(F)cc23)cc1`: the Potency entry is “inactive”.

For `Cc1ccccc1CSc1nnc(-c2ccccc2)c(=O)[nH]1`, the Potency result was “inactive”.

Turning to `N#C/C(=C\c1ccc(O)c(O)c1)C(=O)NCc1ccccc1`, the Potency entry is “inactive and 11.2 µM (active)”.

As for `O=C(CSc1nc(=O)[nH]c2c1CCCC2)Nc1cc(C(F)(F)F)ccc1Cl`, the Potency entry is “inactive”.

As to `CCc1ccccc1N1C(=O)CN(S(=O)(=O)CC)CC1(C)C(=O)NC1CCCCC1` (stereo not drawn), the Potency result is “inactive”.

For `Cc1nn(CC(=O)NCCc2ccccc2)c(=O)c2c1sc1ccccc12`, the Potency entry was “inactive”.

As to `COc1cc(Cl)c(NC(=O)CC(C)S(=O)(=O)c2cc3c(cc2C)NC(=O)CO3)c(OC)c1` (stereo not drawn), the Potency entry was “inactive”.

For the compound `CCOC(=O)C1=C(C)OC(N)=C(C#N)C1c1cncc(-c2ccc(F)cc2)c1` (stereo not drawn), the Potency entry is “inactive”.
